# Experimental data reported in paper PMC11006913.
# Numbering of substitutions follows the chain as printed.
# Tests used:
# Experiment in all cases: PBM; 200 nM protein, PBS
# Details in all cases: dsDNA, one strand shown
# SIX6 [1] = biological target: T1, SIX6 (Homo sapiens, UniProt O95475 114-200, L167I)
# T1 sequence: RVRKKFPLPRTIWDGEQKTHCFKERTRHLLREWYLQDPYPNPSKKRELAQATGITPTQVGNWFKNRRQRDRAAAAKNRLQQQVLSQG
# SIX6 [2] = biological target: T2, SIX6 (Homo sapiens, UniProt O95475 114-200, L143V)
# T2 sequence: T1 sequence with L30V, I54L
# SIX6 [3] = biological target: T3, SIX6 (Homo sapiens, UniProt O95475 114-200, H141N)
# T3 sequence: T1 sequence with H28N, I54L
# SIX6 [4] = biological target: T4, SIX6 (Homo sapiens, UniProt O95475 114-200, T165P)
# T4 sequence: T1 sequence with T52P, I54L
# SIX6 [5] = biological target: T5, SIX6 (Homo sapiens, UniProt O95475 114-200, L167M)
# T5 sequence: T1 sequence with I54M
# SIX6 [6] = biological target: T6, SIX6 (Homo sapiens, UniProt O95475 114-200, L143M)
# T6 sequence: T1 sequence with L30M, I54L
# SIX6 [7] = biological target: T7, SIX6 (Homo sapiens, UniProt O95475 114-200, L143I)
# T7 sequence: T1 sequence with L30I, I54L
# SIX6 [8] = biological target: T8, SIX6 (Homo sapiens, UniProt O95475 114-200, T165G)
# T8 sequence: T1 sequence with T52G, I54L
# SIX6 [9] = biological target: T9, SIX6 (Homo sapiens, UniProt O95475 114-200, T139Q)
# T9 sequence: T1 sequence with T26Q, I54L
# SIX6 [10] = biological target: T10, SIX6 (Homo sapiens, UniProt O95475 114-200, T165A)
# T10 sequence: T1 sequence with T52A, I54L
# SIX6 [11] = biological target: T11, SIX6 (Homo sapiens, UniProt O95475 114-200, L167V)
# T11 sequence: T1 sequence with I54V
# SIX6 [12] = biological target: T12, SIX6 (Homo sapiens, UniProt O95475 114-200)
# T12 sequence: T1 sequence with I54L
# SIX6 [13] = biological target: T13, SIX6 (Homo sapiens, UniProt O95475 114-200, T165I)
# T13 sequence: T1 sequence with T52I, I54L
Sequence,binding signal (SIX6 [1]),binding signal (SIX6 [2]),binding signal (SIX6 [3]),binding signal (SIX6 [4]),binding signal (SIX6 [5]),binding signal (SIX6 [6]),binding signal (SIX6 [7]),binding signal (SIX6 [8]),binding signal (SIX6 [9]),binding signal (SIX6 [10]),binding signal (SIX6 [11]),binding signal (SIX6 [12]),binding signal (SIX6 [13])
GCTGTCCC,"8.84 upbm affinity estimate (log intensity, higher = more binding, comparable within an allelic series)","8.8 upbm affinity estimate (log intensity, higher = more binding, comparable within an allelic series)","8.82 upbm affinity estimate (log intensity, higher = more binding, comparable within an allelic series)","9.07 upbm affinity estimate (log intensity, higher = more binding, comparable within an allelic series)","8.79 upbm affinity estimate (log intensity, higher = more binding, comparable within an allelic series)","8.89 upbm affinity estimate (log intensity, higher = more binding, comparable within an allelic series)","8.88 upbm affinity estimate (log intensity, higher = more binding, comparable within an allelic series)","8.98 upbm affinity estimate (log intensity, higher = more binding, comparable within an allelic series)","9.06 upbm affinity estimate (log intensity, higher = more binding, comparable within an allelic series)","8.87 upbm affinity estimate (log intensity, higher = more binding, comparable within an allelic series)","9.03 upbm affinity estimate (log intensity, higher = more binding, comparable within an allelic series)","8.86 upbm affinity estimate (log intensity, higher = more binding, comparable within an allelic series)","8.9 upbm affinity estimate (log intensity, higher = more binding, comparable within an allelic series)"
CATGATAC,"11.2 upbm affinity estimate (log intensity, higher = more binding, comparable within an allelic series)","10.3 upbm affinity estimate (log intensity, higher = more binding, comparable within an allelic series)","11.2 upbm affinity estimate (log intensity, higher = more binding, comparable within an allelic series)","9.82 upbm affinity estimate (log intensity, higher = more binding, comparable within an allelic series)","10.7 upbm affinity estimate (log intensity, higher = more binding, comparable within an allelic series)","10.9 upbm affinity estimate (log intensity, higher = more binding, comparable within an allelic series)","10.4 upbm affinity estimate (log intensity, higher = more binding, comparable within an allelic series)","11.3 upbm affinity estimate (log intensity, higher = more binding, comparable within an allelic series)","11.2 upbm affinity estimate (log intensity, higher = more binding, comparable within an allelic series)","11.1 upbm affinity estimate (log intensity, higher = more binding, comparable within an allelic series)","11 upbm affinity estimate (log intensity, higher = more binding, comparable within an allelic series)","11 upbm affinity estimate (log intensity, higher = more binding, comparable within an allelic series)","10.9 upbm affinity estimate (log intensity, higher = more binding, comparable within an allelic series)"
GTATCACA,"11.4 upbm affinity estimate (log intensity, higher = more binding, comparable within an allelic series)","10.4 upbm affinity estimate (log intensity, higher = more binding, comparable within an allelic series)","11.4 upbm affinity estimate (log intensity, higher = more binding, comparable within an allelic series)","9.83 upbm affinity estimate (log intensity, higher = more binding, comparable within an allelic series)","10.8 upbm affinity estimate (log intensity, higher = more binding, comparable within an allelic series)","11.2 upbm affinity estimate (log intensity, higher = more binding, comparable within an allelic series)","10.5 upbm affinity estimate (log intensity, higher = more binding, comparable within an allelic series)","11.6 upbm affinity estimate (log intensity, higher = more binding, comparable within an allelic series)","11.4 upbm affinity estimate (log intensity, higher = more binding, comparable within an allelic series)","11.4 upbm affinity estimate (log intensity, higher = more binding, comparable within an allelic series)","11.2 upbm affinity estimate (log intensity, higher = more binding, comparable within an allelic series)","11.2 upbm affinity estimate (log intensity, higher = more binding, comparable within an allelic series)","11.2 upbm affinity estimate (log intensity, higher = more binding, comparable within an allelic series)"
CAGTGGCC,"8.99 upbm affinity estimate (log intensity, higher = more binding, comparable within an allelic series)","8.9 upbm affinity estimate (log intensity, higher = more binding, comparable within an allelic series)","8.99 upbm affinity estimate (log intensity, higher = more binding, comparable within an allelic series)","9.04 upbm affinity estimate (log intensity, higher = more binding, comparable within an allelic series)","8.93 upbm affinity estimate (log intensity, higher = more binding, comparable within an allelic series)","8.95 upbm affinity estimate (log intensity, higher = more binding, comparable within an allelic series)","8.95 upbm affinity estimate (log intensity, higher = more binding, comparable within an allelic series)","9.02 upbm affinity estimate (log intensity, higher = more binding, comparable within an allelic series)","8.99 upbm affinity estimate (log intensity, higher = more binding, comparable within an allelic series)","8.94 upbm affinity estimate (log intensity, higher = more binding, comparable within an allelic series)","9.05 upbm affinity estimate (log intensity, higher = more binding, comparable within an allelic series)","8.95 upbm affinity estimate (log intensity, higher = more binding, comparable within an allelic series)","8.94 upbm affinity estimate (log intensity, higher = more binding, comparable within an allelic series)"
ATGGGGGC,"8.95 upbm affinity estimate (log intensity, higher = more binding, comparable within an allelic series)","8.73 upbm affinity estimate (log intensity, higher = more binding, comparable within an allelic series)","9.01 upbm affinity estimate (log intensity, higher = more binding, comparable within an allelic series)","8.77 upbm affinity estimate (log intensity, higher = more binding, comparable within an allelic series)","8.95 upbm affinity estimate (log intensity, higher = more binding, comparable within an allelic series)","8.95 upbm affinity estimate (log intensity, higher = more binding, comparable within an allelic series)","8.81 upbm affinity estimate (log intensity, higher = more binding, comparable within an allelic series)","8.95 upbm affinity estimate (log intensity, higher = more binding, comparable within an allelic series)","9.11 upbm affinity estimate (log intensity, higher = more binding, comparable within an allelic series)","8.97 upbm affinity estimate (log intensity, higher = more binding, comparable within an allelic series)","8.97 upbm affinity estimate (log intensity, higher = more binding, comparable within an allelic series)","8.87 upbm affinity estimate (log intensity, higher = more binding, comparable within an allelic series)","8.97 upbm affinity estimate (log intensity, higher = more binding, comparable within an allelic series)"
CGGGGACC,"8.99 upbm affinity estimate (log intensity, higher = more binding, comparable within an allelic series)","8.83 upbm affinity estimate (log intensity, higher = more binding, comparable within an allelic series)","8.99 upbm affinity estimate (log intensity, higher = more binding, comparable within an allelic series)","8.96 upbm affinity estimate (log intensity, higher = more binding, comparable within an allelic series)","8.97 upbm affinity estimate (log intensity, higher = more binding, comparable within an allelic series)","8.88 upbm affinity estimate (log intensity, higher = more binding, comparable within an allelic series)","8.86 upbm affinity estimate (log intensity, higher = more binding, comparable within an allelic series)","8.9 upbm affinity estimate (log intensity, higher = more binding, comparable within an allelic series)","8.95 upbm affinity estimate (log intensity, higher = more binding, comparable within an allelic series)","8.92 upbm affinity estimate (log intensity, higher = more binding, comparable within an allelic series)","8.99 upbm affinity estimate (log intensity, higher = more binding, comparable within an allelic series)","8.89 upbm affinity estimate (log intensity, higher = more binding, comparable within an allelic series)","8.91 upbm affinity estimate (log intensity, higher = more binding, comparable within an allelic series)"
CCCCGCAG,"9.03 upbm affinity estimate (log intensity, higher = more binding, comparable within an allelic series)","8.85 upbm affinity estimate (log intensity, higher = more binding, comparable within an allelic series)","9.03 upbm affinity estimate (log intensity, higher = more binding, comparable within an allelic series)","8.95 upbm affinity estimate (log intensity, higher = more binding, comparable within an allelic series)","9 upbm affinity estimate (log intensity, higher = more binding, comparable within an allelic series)","8.92 upbm affinity estimate (log intensity, higher = more binding, comparable within an allelic series)","8.95 upbm affinity estimate (log intensity, higher = more binding, comparable within an allelic series)","9.04 upbm affinity estimate (log intensity, higher = more binding, comparable within an allelic series)","8.99 upbm affinity estimate (log intensity, higher = more binding, comparable within an allelic series)","8.96 upbm affinity estimate (log intensity, higher = more binding, comparable within an allelic series)","8.93 upbm affinity estimate (log intensity, higher = more binding, comparable within an allelic series)","8.96 upbm affinity estimate (log intensity, higher = more binding, comparable within an allelic series)","8.97 upbm affinity estimate (log intensity, higher = more binding, comparable within an allelic series)"
ATGGTATC,"11 upbm affinity estimate (log intensity, higher = more binding, comparable within an allelic series)","10.3 upbm affinity estimate (log intensity, higher = more binding, comparable within an allelic series)","11 upbm affinity estimate (log intensity, higher = more binding, comparable within an allelic series)","9.62 upbm affinity estimate (log intensity, higher = more binding, comparable within an allelic series)","10.6 upbm affinity estimate (log intensity, higher = more binding, comparable within an allelic series)","10.7 upbm affinity estimate (log intensity, higher = more binding, comparable within an allelic series)","10.4 upbm affinity estimate (log intensity, higher = more binding, comparable within an allelic series)","11.1 upbm affinity estimate (log intensity, higher = more binding, comparable within an allelic series)","11.2 upbm affinity estimate (log intensity, higher = more binding, comparable within an allelic series)","10.9 upbm affinity estimate (log intensity, higher = more binding, comparable within an allelic series)","10.8 upbm affinity estimate (log intensity, higher = more binding, comparable within an allelic series)","10.9 upbm affinity estimate (log intensity, higher = more binding, comparable within an allelic series)","10.8 upbm affinity estimate (log intensity, higher = more binding, comparable within an allelic series)"
GATGATAC,"11.4 upbm affinity estimate (log intensity, higher = more binding, comparable within an allelic series)","10.4 upbm affinity estimate (log intensity, higher = more binding, comparable within an allelic series)","11.3 upbm affinity estimate (log intensity, higher = more binding, comparable within an allelic series)","9.55 upbm affinity estimate (log intensity, higher = more binding, comparable within an allelic series)","10.7 upbm affinity estimate (log intensity, higher = more binding, comparable within an allelic series)","11.1 upbm affinity estimate (log intensity, higher = more binding, comparable within an allelic series)","10.5 upbm affinity estimate (log intensity, higher = more binding, comparable within an allelic series)","11.4 upbm affinity estimate (log intensity, higher = more binding, comparable within an allelic series)","11.3 upbm affinity estimate (log intensity, higher = more binding, comparable within an allelic series)","11.2 upbm affinity estimate (log intensity, higher = more binding, comparable within an allelic series)","11.2 upbm affinity estimate (log intensity, higher = more binding, comparable within an allelic series)","11.1 upbm affinity estimate (log intensity, higher = more binding, comparable within an allelic series)","11.1 upbm affinity estimate (log intensity, higher = more binding, comparable within an allelic series)"
ATGACACC,"10.7 upbm affinity estimate (log intensity, higher = more binding, comparable within an allelic series)","10.2 upbm affinity estimate (log intensity, higher = more binding, comparable within an allelic series)","11.1 upbm affinity estimate (log intensity, higher = more binding, comparable within an allelic series)","9.61 upbm affinity estimate (log intensity, higher = more binding, comparable within an allelic series)","10.1 upbm affinity estimate (log intensity, higher = more binding, comparable within an allelic series)","10.7 upbm affinity estimate (log intensity, higher = more binding, comparable within an allelic series)","10.4 upbm affinity estimate (log intensity, higher = more binding, comparable within an allelic series)","11.4 upbm affinity estimate (log intensity, higher = more binding, comparable within an allelic series)","11.3 upbm affinity estimate (log intensity, higher = more binding, comparable within an allelic series)","11.4 upbm affinity estimate (log intensity, higher = more binding, comparable within an allelic series)","10.5 upbm affinity estimate (log intensity, higher = more binding, comparable within an allelic series)","10.9 upbm affinity estimate (log intensity, higher = more binding, comparable within an allelic series)","10.9 upbm affinity estimate (log intensity, higher = more binding, comparable within an allelic series)"
